According to the supplement of paper PMC10037445:
Over roughly 2,900 compounds, “NF-kB SEAP reporter activity, fold change vs agonist alone” has its median near 0.99; the highest 2% begin near 2.6. The entries come from a sample that favours the highest values as a whole.

Key:
[1] = tested on: RAW-Dual; assay: NF-kB SEAP reporter activity, fold change vs agonist alone; cytotoxicity flag (confluency mask): not cytotoxic; higher = enhanced NF-kB activity
Outline: (§1)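 RAW-Dual macrophages (50,000 cells/well in DMEM, 384-well plates) received 50 nL of library stock by pin tool, then a PRR agonist 1 h later, and were kept at 37 °C, 5% CO2. After 20 hours, supernatant was read for IRF by QuantiLuc luminescence and for NF-κB by QuantiBlue absorbance at 620 nm. Reporter activity is fold change over agonist-alone wells. Cytotoxic wells had IncuCyte confluency below 70% of agonist controls in both mask sets.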

[2] = tested on: RAW-Dual; assay: NF-kB SEAP reporter activity, fold change vs agonist alone; higher = enhanced NF-kB activity; conditions: cytotoxicity flag (confluency mask): not cytotoxic
Outline: as §1

[3] = agonist: ODN 1826 (TLR9) 0.5 ug/mL
[4] = agonist: Pam2CSK4 (TLR2/6) 0.1 ug/mL
[5] = agonist: Pam3CSK4 (TLR2/1) 0.1 ug/mL
[6] = library stock concentration (final ~1000-fold dilution): 10 mM, agonist: MPLA (TLR4) […]
[7] = library stock concentration (final ~1000-fold dilution): 10 mM, agonist: Imiquimod (TLR7) […]

CCC1OC(=O)C(C)C(OC2CC(C)(OC)C(O)C(C)O2)C(C)C(OC2OC(C)CC(N(C)C)C2O)C(C)(O)CC(C)C(=O)C(C)C(O)C1(C)O.N#CS (configuration not stated) (library stock concentration (final ~1000-fold dilution): 10 mM)
NF-kB SEAP reporter activity ([1]; agonist: LPS (TLR4) 0.1 ug/mL): 1.06 | NF-kB SEAP reporter activity [1, 3]: 0.88 | NF-kB SEAP reporter activity [1, 4]: 1.07 | NF-kB SEAP reporter activity [1, 5]: 1.08

CCC1OC(=O)C(C)C(OC2CC(C)(OC)C(O)C(C)O2)C(C)C(OC2OC(C)CC(N(C)C)C2O)C(C)(O)CC(C)C(=O)C(C)C(O)C1(C)O.N#CS (configuration not stated)
NF-kB SEAP reporter activity [2, 6]: 1.07

COc1cc(CCC(O)CC(O)CCc2ccc(O)c(OC)c2)ccc1O (configuration not stated) (library stock concentration (final ~1000-fold dilution): 10 mM)
NF-kB SEAP reporter activity ([1]; agonist: LPS (TLR4) 0.1 ug/mL): 1.41 | NF-kB SEAP reporter activity [1, 3]: 1.15 | NF-kB SEAP reporter activity [1, 4]: 1.08 | NF-kB SEAP reporter activity [1, 5]: 1.06

COc1cc(CCC(O)CC(O)CCc2ccc(O)c(OC)c2)ccc1O (configuration not stated)
NF-kB SEAP reporter activity [2, 7]: 1.04 | NF-kB SEAP reporter activity [2, 6]: 1.05

COC1=CC(c2cc3ccccc3[nH]2)=N/C1=C\c1[nH]c(C)cc1C.CS(=O)(=O)O (library stock concentration (final ~1000-fold dilution): 10 mM)
NF-kB SEAP reporter activity ([1]; agonist: LPS (TLR4) 0.1 ug/mL): 8.62 | NF-kB SEAP reporter activity [1, 3]: 1.9 | NF-kB SEAP reporter activity [1, 4]: 2.55 | NF-kB SEAP reporter activity [1, 5]: 3.87

COC1=CC(c2cc3ccccc3[nH]2)=N/C1=C\c1[nH]c(C)cc1C.CS(=O)(=O)O
NF-kB SEAP reporter activity [2, 7]: 1.4 | NF-kB SEAP reporter activity [2, 6]: 2.78

CCOC(=O)COc1ccc(/C=C2\SC(=S)NC2=O)cc1OC
NF-kB SEAP reporter activity [2, 7]: 0.985 | NF-kB SEAP reporter activity [2, 6]: 1.1

CCOC(=O)COc1ccc(/C=C2\SC(=S)NC2=O)cc1OC (library stock concentration (final ~1000-fold dilution): 10 mM)
NF-kB SEAP reporter activity ([1]; agonist: LPS (TLR4) 0.1 ug/mL): 1.04 | NF-kB SEAP reporter activity [1, 3]: 0.889 | NF-kB SEAP reporter activity [1, 4]: 0.889 | NF-kB SEAP reporter activity [1, 5]: 1.1

CCOC(=O)C1=CCCCC1S(=O)(=O)Nc1ccc(F)cc1Cl (configuration not stated)
NF-kB SEAP reporter activity ([2]; library stock concentration (final ~1000-fold dilution): .1 mM, agonist: Imiquimod (TLR7) […]): 1.2 | NF-kB SEAP reporter activity ([2]; library stock concentration (final ~1000-fold dilution): .1 mM, agonist: MPLA (TLR4) […]): 0.252

CCOC(=O)C1=CCCCC1S(=O)(=O)Nc1ccc(F)cc1Cl (configuration not stated) (library stock concentration (final ~1000-fold dilution): .1 mM)
NF-kB SEAP reporter activity ([1]; agonist: LPS (TLR4) 0.1 ug/mL): 0.288 | NF-kB SEAP reporter activity [1, 3]: 1.09 | NF-kB SEAP reporter activity [1, 4]: 1.36 | NF-kB SEAP reporter activity [1, 5]: 1.39

CS(=O)(=O)O.CS(=O)(=O)O.N=C(N)Nc1ccc(C(=O)Oc2ccc3cc(C(=N)N)ccc3c2)cc1
NF-kB SEAP reporter activity [2, 7]: 1.01 | NF-kB SEAP reporter activity [2, 6]: 1.02

CS(=O)(=O)O.CS(=O)(=O)O.N=C(N)Nc1ccc(C(=O)Oc2ccc3cc(C(=N)N)ccc3c2)cc1 (library stock concentration (final ~1000-fold dilution): 10 mM)
NF-kB SEAP reporter activity ([1]; agonist: LPS (TLR4) 0.1 ug/mL): 1.08 | NF-kB SEAP reporter activity [1, 3]: 1.05 | NF-kB SEAP reporter activity [1, 4]: 1.02 | NF-kB SEAP reporter activity [1, 5]: 0.924

N=C(N)c1ccc(OCCCCCOc2ccc(C(=N)N)cc2)cc1.O=S(=O)(O)CCO.O=S(=O)(O)CCO
NF-kB SEAP reporter activity [2, 7]: 1.39 | NF-kB SEAP reporter activity [2, 6]: 1.89

N=C(N)c1ccc(OCCCCCOc2ccc(C(=N)N)cc2)cc1.O=S(=O)(O)CCO.O=S(=O)(O)CCO (library stock concentration (final ~1000-fold dilution): 10 mM)
NF-kB SEAP reporter activity ([1]; agonist: LPS (TLR4) 0.1 ug/mL): 3.88 | NF-kB SEAP reporter activity [1, 3]: 1.22 | NF-kB SEAP reporter activity [1, 4]: 0.758 | NF-kB SEAP reporter activity [1, 5]: 1.06

NC(=O)c1ccc(OCCCN2CC3CCCC3C2)cc1 (configuration not stated)
NF-kB SEAP reporter activity [2, 7]: 0.844 | NF-kB SEAP reporter activity [2, 6]: 1.05

NC(=O)c1ccc(OCCCN2CC3CCCC3C2)cc1 (configuration not stated) (library stock concentration (final ~1000-fold dilution): 10 mM)
NF-kB SEAP reporter activity ([1]; agonist: LPS (TLR4) 0.1 ug/mL): 0.976 | NF-kB SEAP reporter activity [1, 3]: 0.696 | NF-kB SEAP reporter activity [1, 4]: 0.926 | NF-kB SEAP reporter activity [1, 5]: 1.14
